High-throughput results: PubChem, The Scripps Research Institute Molecular Screening Center
GPR151 ag: activators of human GPR151; activation, % at 11.2 µM; Q8TDV0; AID 1508602; PathHunter beta-arrestin GPR151 cells, luminescence; actives 1% (n = 650,000); in the data active = activation above about 4.9%;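 note: 0% = median of compound wells and 100% = cells with positive control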
MITF inh: human MITF inhibition, primary screen | inhibition, % at 2.6 µM | actives 0.91% (n = 650,000) | AlphaScreen MITF homodimerization, bead proximity signal | O75030; in the data active = inhibition above about 50%;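 note: 0% = vehicle wells with protein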
Target sequence (O75030 whole entry, looked up): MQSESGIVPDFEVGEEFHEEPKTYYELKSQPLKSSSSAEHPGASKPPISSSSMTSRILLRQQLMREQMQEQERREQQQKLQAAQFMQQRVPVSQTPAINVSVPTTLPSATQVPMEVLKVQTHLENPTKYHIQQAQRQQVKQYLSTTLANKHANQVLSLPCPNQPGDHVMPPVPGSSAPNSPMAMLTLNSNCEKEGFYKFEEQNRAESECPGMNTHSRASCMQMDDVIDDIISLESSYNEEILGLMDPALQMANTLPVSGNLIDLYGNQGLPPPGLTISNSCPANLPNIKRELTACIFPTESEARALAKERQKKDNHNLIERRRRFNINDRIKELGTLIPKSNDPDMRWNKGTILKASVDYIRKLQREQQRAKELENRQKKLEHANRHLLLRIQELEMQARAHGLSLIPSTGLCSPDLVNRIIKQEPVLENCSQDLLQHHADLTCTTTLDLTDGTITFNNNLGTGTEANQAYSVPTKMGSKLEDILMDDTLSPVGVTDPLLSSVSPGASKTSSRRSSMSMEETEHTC
FBW7 act: activators of human E3 ligase FBW7; Q969H0; AlphaScreen FBW7–phospho-cyclin E peptide binding, activator screen; normalized activity (activation), % at 26.1 µM; actives 0.13% (n = 650,000); in the data active = normalized activity above about 1.9%;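 note: purified mutant Fbw7 with reduced substrate affinity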
TEAD-YAP inh: TEAD-YAP interaction inhibition | actives 1.4% (n = 640,000) | AID 1259422 | HEK-TIYL cells, TEAD-Gal4/YAP UAS-luciferase luminescence | inhibition, % at 9.12 µM; in the data active = inhibition above about 32%;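 note: 0% = median of test compound wells and 100% = reference inhibitor wells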
* = called active by the depositor. A selection: hits, their analogues and other compounds. The true share with any hit is near 3.5%.

CCC(=O)N1CCc2cc(S(=O)(=O)N(CC)CCN(C)C)ccc21 was read as GPR151 ag 0, MITF inh -11, FBW7 act 0 and TEAD-YAP inh 1.
CCOc1ccc(C2=CC(c3cc(OC)c(OC)c(OC)c3)n3nnnc3N2)cc1 (centres undefined) was read as GPR151 ag 2, MITF inh 5, FBW7 act 0 and TEAD-YAP inh 44*.
Screening c1ccc(CC2CCN(Cc3ccccn3)CC2)cc1 returned GPR151 ag 3, MITF inh 24, FBW7 act 0 and TEAD-YAP inh 2.
CN(C)N1C(N)=C(C#N)C(c2ccccc2Cl)C2=C1CCCC2=O (centres undefined) was read as GPR151 ag -2, MITF inh 11, FBW7 act 0 and TEAD-YAP inh 5.
For COc1ccc(CNC(=O)Cn2c3ccccc3c3cn[nH]c(=O)c32)cc1 the results were GPR151 ag 0, MITF inh 4, FBW7 act 0 and TEAD-YAP inh 6.
For COc1cccc(/C=N/NC(=O)C(=O)NC(C)c2ccccc2)c1O (centres undefined) the results were GPR151 ag 2, MITF inh 50, FBW7 act -2 and TEAD-YAP inh 10.
O=C(Nc1ccc(Cl)c(Cl)c1)c1ccc(F)c(S(=O)(=O)N2CCN(C3CCCCC3)CC2)c1 was read as GPR151 ag -1, MITF inh -6, FBW7 act 0 and TEAD-YAP inh 4.
`CC(C)(c1ccccc1)c1ccc(OCC(O)CN2CCCCC2)cc1` (centres undefined) gave GPR151 ag 0, MITF inh 3, FBW7 act 0 and TEAD-YAP inh -3.
Screening N#CC1=C(N)N(c2ccc(F)cc2)C2=C(C(=O)CCC2)C1c1ccc(F)cc1 (centres undefined) returned GPR151 ag 0, MITF inh 8, FBW7 act 0 and TEAD-YAP inh -1.
CC(C)c1ccc2oc(-c3ccc(Cl)c(NC(=O)Cc4ccccc4)c3)nc2c1 was read as GPR151 ag 0, MITF inh -4, FBW7 act 0 and TEAD-YAP inh 61*.
O=C(Cn1cnc2scc(-c3ccc4ccccc4c3)c2c1=O)NCc1ccccc1 was read as GPR151 ag -1, MITF inh 6, FBW7 act 1 and TEAD-YAP inh 37*.
Screening CN(C)c1ccc(/C=C2\N=C(c3ccccc3F)N(c3ccc(O)cc3)C2=O)cc1 returned GPR151 ag 0, MITF inh 10, FBW7 act 0 and TEAD-YAP inh 60*.
`O=C(O)c1cc(O)c(O)c(O)c1` gave GPR151 ag 1, MITF inh 76*, FBW7 act 0 and TEAD-YAP inh 1.
For OC1CCN(c2ncn(-c3ccc(Nc4nccc(-c5cc(F)cc(N6CCOCC6)c5)n4)cc3)n2)CC1 the results were GPR151 ag 1, MITF inh 0, FBW7 act 0 and TEAD-YAP inh 91*.
CN(C)c1ccc(NC2CC(=O)N(c3cccc(Cl)c3)C2=O)cc1 (centres undefined) was read as GPR151 ag 0, MITF inh 18, FBW7 act 0 and TEAD-YAP inh 4.
`COc1ccc(Nc2ncc(-c3ccccc3N(C)C)n3ccnc23)cc1` gave GPR151 ag 0, MITF inh 5, FBW7 act 0 and TEAD-YAP inh -10.
For C(=C\c1ccc2c(c1)Cc1cc(/C=C/c3ccccc3)ccc1-2)/c1ccccc1 the results were GPR151 ag 0, MITF inh -3, FBW7 act 0 and TEAD-YAP inh 0.
CC1CCc2nc(NC(=O)CSc3nc4ccccc4o3)sc2C1 (centres undefined) was read as GPR151 ag 2, MITF inh 1, FBW7 act 0 and TEAD-YAP inh 67*.
For CC(=O)Nc1ccc(Nc2nc(Nc3ccc4ncccc4c3)nc3c2ncn3-c2ccsc2)cc1 the results were GPR151 ag 0, MITF inh 8, FBW7 act 0 and TEAD-YAP inh 30.
`C=CCNC(=O)c1cc(-c2cccc(O)c2)on1` gave GPR151 ag -2, MITF inh 2, FBW7 act 0 and TEAD-YAP inh 34*.
`C1=C(N2CCCC2)CCCC1=[N+]1CCCC1` gave GPR151 ag 0, MITF inh 1, FBW7 act 0 and TEAD-YAP inh 42*.
`COc1cc(-c2nccnc2N2CCN(CCN(C)C)CC2)cc(OC)c1OC` gave GPR151 ag -1, MITF inh 3, FBW7 act 0 and TEAD-YAP inh 0.
Screening COc1cc(Nc2cc(C)nc(N3CCN(c4ccccn4)CC3)n2)cc(OC)c1OC returned GPR151 ag 3, MITF inh 4, FBW7 act 0 and TEAD-YAP inh 53*.
Screening COc1ccc(NC(=O)c2cnc(N3CCN(c4ccccn4)CC3)c3ccccc23)cc1OC returned GPR151 ag 2, MITF inh 2, FBW7 act 0 and TEAD-YAP inh 84*.
`COc1cccc(N2C(=O)CN(Cc3sccc3C)C2=S)c1` gave GPR151 ag -1, MITF inh 3, FBW7 act 0 and TEAD-YAP inh 3.
Screening Oc1ccc(/C=N/NC(=S)N2CCOCC2)cc1 returned GPR151 ag -3, MITF inh 13, FBW7 act 0 and TEAD-YAP inh 50*.
For Cc1cccc(-c2nc(C#N)c(NCC(C)C)o2)c1 the results were GPR151 ag 3, MITF inh -15, FBW7 act 0 and TEAD-YAP inh -63.
Screening COc1ccc(OC)c2c1cc(C(=O)O)n2CC(C)=O returned GPR151 ag 1, MITF inh 27, FBW7 act 0 and TEAD-YAP inh 3.
Screening Cn1ccc(-c2ccccc2Nc2ccnc(Nc3ccc(N4CCOCC4)cc3)c2)n1 returned GPR151 ag 2, MITF inh -6, FBW7 act -1 and TEAD-YAP inh 47*.
CCNc1nc(Nc2cc(OC)c(OC)c(OC)c2)c2ncn(-c3ccccc3)c2n1 was read as GPR151 ag 0, MITF inh 10, FBW7 act 0 and TEAD-YAP inh 47*.
`CCOC(=O)c1ccc(NC(=O)/C(C#N)=C/c2ccc(C3CC3C)o2)cc1` (centres undefined) gave GPR151 ag 1, MITF inh 13, FBW7 act 0 and TEAD-YAP inh 41*.
`COC(=O)c1cn(NC(=O)c2cc([N+](=O)[O-])ccc2F)c(=O)c2ccccc12` gave GPR151 ag 0, MITF inh -8, FBW7 act 0 and TEAD-YAP inh 87*.
Screening CNC(=O)c1ccccc1Nc1cc(NC(=O)Cc2cccc(OC)c2)ncc1C(F)(F)F returned GPR151 ag 1, MITF inh -10, FBW7 act 0 and TEAD-YAP inh 64*.
For Cc1ccc(N=C(NN)c2ccc3ccccc3n2)cc1 the results were GPR151 ag -1, MITF inh 37, FBW7 act 0 and TEAD-YAP inh 92*.
For Cc1sc2nc(SCC(N)=O)[nH]c(=O)c2c1C the results were GPR151 ag 0, MITF inh -2, FBW7 act 0 and TEAD-YAP inh -6.
